Source: PubChem BioAssay
HEK293 tox: cytotoxic compounds in HEK 293 cells | HEK 293 viability, ATP luminescence (CellTiter-Glo), 48-72 h | Potency, µM (highest dose often 115 µM), usual class: inhibitors | hit rate 6.6% among 94,000 | AID 1345083; also: nearly all actives have a fitted effect of over 60% in size
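CellTiter-Glo luminescence (cellular ATP) was read after 48 or 72 hr of compound exposure at 37 degree Celsius. Cells were HEK 293 plated at 250 cells/well.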
SNCA expr inhib: inhibitors of alpha-synuclein (SNCA) gene expression; HEK-293 SNCA-luciferase knock-in, luminescence, 24 h; Potency, µM (series often up to 57.2 µM), usual class: inhibitors; hit rate 0.17% among 140,000; also: nearly all actives have a fitted effect of over 45% in size
NIH3T3 tox: cytotoxic compounds in NIH 3T3 cells. hit rate 4.3% among 94,000. NIH 3T3 viability, CellTiter-Glo ATP luminescence, 48-72 h. Potency, µM (top dose mostly 96.7 µM), most hits filed as inhibitors; also: nearly all actives have a fitted effect of over 55% in size
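Cytotoxicity was measured by CellTiter-Glo ATP luminescence after 48 or 72 h compound exposure at 37 °C. Mouse NIH 3T3 fibroblasts were seeded at 400 cells/well and dosed by 23 nL pin transfer.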
FLuc inh: blocks purified firefly luciferase enzyme activity; P08659; purified P. pyralis luciferase, luminescence, biochemical; Potency, µM (doses to about 115 µM), hits mostly inhibitors; hit rate 2.5% among 76,000; AID 1347043; also: nearly all actives have a fitted effect of over 65% in size
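Cell-free enzyme assay, 10nM P. pyralis luciferase, luciferin and ATP each at 10uM. Inhibition profiled over a 6-point titration, read as luminescence.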
SNCA viab count: reduces viability of HEK-293 SNCA reporter cells; Potency, µM (series often up to 57.1 µM), hits mostly cytotoxic; AID 1671193; hit rate 0.12% among 150,000; HEK-293-SNCA-luc viability, GF-AFC fluorescence, 24 h; also: nearly all actives have a fitted effect of over 30% in size
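HEK-293-SNCA-luc cells (1500/well) plated 24 h, then exposed 24 h to a dilution series; GF-AFC added 30 min at 37C, fluorescence 405/540 nm; normalised to medium-only and DMSO wells, Hill fit.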
NPR1 antag: blocks ANP-stimulated signaling of human Npr1 receptor. HEK293 hNpr1 GloSensor cGMP, ANP-stimulated luminescence. AID 1347048. hit rate 1.6% among 76,000. P16066. Potency, µM (doses to about 46.3 µM), usual class: inhibitors; calls by dose curve; also: nearly all actives have a fitted effect of over 60% in size
Target sequence (P16066 whole entry, looked up): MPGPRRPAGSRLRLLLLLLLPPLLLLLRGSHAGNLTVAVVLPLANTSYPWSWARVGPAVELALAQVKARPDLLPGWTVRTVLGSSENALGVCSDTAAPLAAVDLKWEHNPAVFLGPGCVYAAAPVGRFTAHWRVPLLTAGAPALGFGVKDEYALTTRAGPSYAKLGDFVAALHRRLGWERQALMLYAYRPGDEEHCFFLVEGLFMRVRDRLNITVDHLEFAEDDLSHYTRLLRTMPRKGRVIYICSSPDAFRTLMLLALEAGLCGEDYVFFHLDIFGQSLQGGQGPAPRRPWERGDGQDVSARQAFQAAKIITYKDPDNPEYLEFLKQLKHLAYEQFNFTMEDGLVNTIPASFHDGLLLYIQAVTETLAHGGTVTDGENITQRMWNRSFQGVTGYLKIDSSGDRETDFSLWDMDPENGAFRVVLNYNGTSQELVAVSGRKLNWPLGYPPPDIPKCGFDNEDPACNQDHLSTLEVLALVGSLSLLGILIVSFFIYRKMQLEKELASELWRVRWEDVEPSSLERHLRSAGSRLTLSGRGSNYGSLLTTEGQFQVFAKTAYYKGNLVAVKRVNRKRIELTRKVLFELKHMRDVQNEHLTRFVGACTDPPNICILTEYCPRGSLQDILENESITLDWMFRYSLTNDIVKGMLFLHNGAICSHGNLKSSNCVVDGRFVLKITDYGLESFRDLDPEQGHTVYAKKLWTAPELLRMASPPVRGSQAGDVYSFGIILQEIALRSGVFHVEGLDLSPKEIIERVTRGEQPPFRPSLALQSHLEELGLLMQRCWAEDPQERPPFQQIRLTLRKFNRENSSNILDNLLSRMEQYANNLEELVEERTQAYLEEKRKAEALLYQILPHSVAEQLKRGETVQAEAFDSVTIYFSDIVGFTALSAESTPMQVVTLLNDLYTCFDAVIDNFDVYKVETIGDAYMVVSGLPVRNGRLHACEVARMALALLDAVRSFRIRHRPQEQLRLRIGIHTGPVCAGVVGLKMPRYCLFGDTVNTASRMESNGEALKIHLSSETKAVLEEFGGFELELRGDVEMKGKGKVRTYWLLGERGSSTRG
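Compound pre-incubated 30 min at room temperature on GloSensor-loaded HEK293 cells stably carrying hNpr1 and the pGS-40F cGMP biosensor. Stimulation uses hNppA at 0.1 nM final; luminescence is taken at baseline and 20 min post-agonist.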
Numbers stand for hits; . = inactive; ? = inconclusive; / = no result shown; [ ] = another dose, or the depositor's remark. Only some compounds are listed: those with a hit (about 7.4% of all), similar ones and a draw of the others. Unless noted, calls follow the shape of the dose curve; as a rule, active = well fitted curve in the direction sought with a large enough effect; inconclusive = small, poorly fitted or top-dose-only effect, or another doubt; inactive = no such curve, though single readings can be large; an effect the other way counts as inactive or inconclusive.

SMILES	HEK293 tox	SNCA expr inhib	NIH3T3 tox	FLuc inh	SNCA viab count	NPR1 antag
CC(C)(C)C(=O)N1CCC2(C1)C(=O)N(CCc1ccccc1)c1ccccc12 (stereo not given)	?	.	?	.	.	.
COc1ccc(CNC(=O)C[C@@H]2C[C@@H](C(C)C)[C@H](CNC(=O)c3ccc(C#N)cc3)C=C2C)cc1	?	?	?	.	?	.
O=C(NCc1ccc(F)cc1)c1cnc2n[nH]c(-c3ccccc3)c2n1	?	?	50.1µM	.	.	.
COc1ccc(S(=O)(=O)NC[C@@H]2C=C(C)[C@H](CC(=O)NCc3ccc(C#N)cc3)C[C@H]2C(C)C)cc1	?	?	25µM	.	.	.
N#Cc1ccc(CN2CCC[C@H]2c2nc(-c3ccnc(N4CCOCC4)c3)no2)cc1	?	.	.	.	.	?
O=C(c1cnc(Cc2c(Cl)cccc2Cl)[nH]c1=O)N1CCCCC1	.	.	.	.	.	.
COC1C(=O)N(c2cccc(F)c2)C12CCN(C(=O)c1cc3ccccc3[nH]1)CC2 (stereo not given)	31.6µM	.	?	?	.	.
COc1ccc(NC(=O)O[C@@H]2CC[C@]3(C)C(CC[C@@H](O)[C@H]3CC(=O)NCc3ccc4c(c3)OCO4)[C@]2(C)CO)cc1 (stereo not given in full)	?	.	45µM	.	.	.
COc1ccc(-n2nnnc2N2CCN(C(=O)Nc3ccc(C)c(F)c3)CC2)cc1C	?	.	?	/	.	/
COCCN1CCN(C[C@@H]2C=C(C)[C@H](Cc3nnc(-c4ccc(OC)cc4)o3)C[C@H]2C(C)C)CC1	40µM	?	40µM	.	?	.
COc1ccc(Cn2c(=O)c(C(=O)NCc3ccccc3)nc3cccnc32)cc1	?	.	?	/	.	/
O=c1n(-c2ccc(C(F)(F)F)cc2)nc2n1CCN(Cc1ccsc1)C2	50.1µM	.	?	/	.	/
O=C1NCc2ccccc2CC12CCN(Cc1ccc(-c3ccccc3)cc1)CC2	31.6µM	?	25.1µM	/	.	/
COCC1CCN(C(=O)CC(c2ccccc2)c2ccccc2C)CC1 (stereo not given)	?	?	.	.	.	.
O=C(Nc1ncc(-c2cccc(F)c2)c2c1OCC2)c1ccc(F)c(Cl)c1	35.5µM	.	?	.	.	.
COc1cccc(-c2ccc(CN3CCCC3C(=O)NCc3ccccc3)cc2)c1 (stereo not given)	40µM	.	40µM	/	.	/
CC(=O)NC[C@H]1O[C@H](Cc2cc(-c3ccc(F)cc3)on2)CC[C@@H]1O	.	.	.	?	.	?
O=C(c1ccc(Cl)cc1)N1CC2(CCCN(Cc3ccc(Cl)cc3)C2)Cc2ccccc21 (stereo not given)	?	.	31.6µM	/	.	/
COc1ccc(CNC(=O)C2CCN(C(=O)c3nnn4c3COC(c3ccc(C)cc3)C4)CC2)cc1 (stereo not given)	.	.	.	.	.	.
CN(Cc1cccnc1)c1nc2c(c(=O)[nH]1)CCN(Cc1cc(F)cc(F)c1)CC2	.	.	.	.	.	.
COC(=O)N1CCn2c(nn(-c3ccc([N+](=O)[O-])cc3)c2=O)C1	.	.	.	.	.	.
OC(c1nc(Nc2ccc(Cl)cc2)n[nH]1)C1CC1 (stereo not given)	?	.	?	22µM	.	.
O=C(c1cc(Cl)ccc1Cl)N1CCN(c2cc(-c3ccccc3)[nH]n2)CC1	?	.	?	.	.	.
Cc1nn(C)c2nc(-c3ccccn3)nc(NCC(c3ccco3)N(C)C)c12 (stereo not given)	28.2µM	.	?	.	.	.
COc1ncccc1-c1cnc2[nH]cc(CC(=O)Nc3ccncc3)c2c1	63µM	.	32µM	.	.	?
SMILES	HEK293 tox	SNCA expr inhib	NIH3T3 tox	FLuc inh	SNCA viab count	NPR1 antag
CCc1cc(N2CCC(NCCc3cccc(Cl)c3)CC2)nc(C)n1	?	.	40µM	.	.	.
O=C(CC1CCCCC1)NCCc1noc(C2CC2)n1	.	.	.	.	.	.
O=C(c1ccc(OC(F)(F)F)cc1)N1CCC([C@@H]2CNC[C@H]2CO)CC1	.	.	.	.	.[12.5 µM]	.
O=c1cc(N2CCOCC2)oc2c(NC3CCOCC3)nccc12	.	.	31.6µM	.	.	.
COc1cccc(CN2Cc3nc(N(C)c4ccccc4)ccc3OCC2=O)c1	89µM	.	?	?	.	?
O=C(NCc1cccnc1)c1ccc2nccn2c1	.	.	.	.	.	.
O=C(NCC1CC1)C1CCN(c2nccc(Nc3ccccc3Cl)n2)CC1	32µM	.	32µM	/	.[12.5 µM]	/
COc1ncccc1-c1cc(C(=O)NCc2c(C)cc(C)[nH]c2=O)c2c(c1)N(C)CCO2	?	.	?	.	.	.
CN(C)C(=O)C1=NOC2CN(C(=O)Nc3cccnc3)CC12 (stereo not given)	.	.	.	/	.	/
OCC1CN(Cc2cnc[nH]2)CCC12CCN(CCCn1cccn1)CC2 (stereo not given)	.	.	.	.	.	.
O=C(NCc1ccc(Oc2ccccc2)cc1)c1nc(-c2cc(Br)c(O)c(Br)c2)no1	/	/	/	/	.	/
Cc1ccccc1-c1cnc2[nH]cc(CC(=O)NC3CCOCC3)c2c1	?	.	?	.	.	.
COc1cccc(CCC(=O)N2C[C@@H](C(N)=O)[C@H](c3nc(C)no3)C2)c1	.	.	.	.	.	.
COc1ccccc1NC(=O)c1cc(-c2ccccc2C(F)(F)F)nc2c1cnn2C	44.7µM	/	?	/	/	/
COc1ccc(-c2nc(C(C)C)nc3c2CCN([S+](=O)([O-])c2cccs2)CC3)cc1	?	.	?	.	.	.
Cc1noc(C)c1-c1cnc(Nc2cccc(C(F)(F)F)c2)c2c1CCO2	63.1µM	.	?	?	.	.
CC(=O)N1CC2(CCN(Cc3ccc(Cl)cc3)CC2)Cc2ccccc21	?	.	?	/	.	/
COC1CCC(C(=O)N2CC(COc3ccccc3)C3(C2)CN(c2ccccc2)C3)CC1 (stereo not given)	89.1µM	?	89.1µM	.	.	.
COc1cccc(C(=O)Nc2ccc3c(c2)CN(Cc2cccc(OC)c2OC)C(=O)C(C)O3)c1 (stereo not given)	28.2µM	.	35.5µM	.	.	.
Cc1cc(C)c([S+](=O)([O-])c2nnn3c2nc(N2CCC(F)CC2)c2ccccc23)c(C)c1	.	.	.	/	.	/
O=C(c1ccc(C(F)(F)F)cc1)N1CC(Oc2ccc(F)c(F)c2)C1	.	.	?	/	.	/
COc1ccc(-c2[nH]nc3ncc(C(=O)NCc4ccc(F)cc4)nc23)c(C)c1	31.6µM	?	22.4µM	.	?	.
Cc1ccc(CNC(=O)CCc2conc2-c2ccc(F)cc2)o1	.	.	?	.	.	.
CCOc1ccc(NC(=O)c2ncn(-c3ccccc3)n2)cc1	/	.	/	/	.	/
CN(c1ccccc1)c1cc(=O)c2ccnc(N3CCOCC3)c2o1	?	.	28µM	.	.	.
Cc1cc(C)cc(NC(=O)c2cc(-c3ccc[nH]3)n[nH]2)c1	?	.	?	20µM	.	.
